Test results from PubChem BioAssay (NCI).
About 79,000 compounds went through this panel and 15% of them were active in at least one assay; those are over-represented in the sample as a whole. Calls of active or inactive are those of the source. Rule as the data show it: active = growth inhibition above about 70%; inactive = the rest.

How the values were obtained:
[1] = NCI Yeast Anticancer Drug Screen. Data for the rad52 strain (AID 147);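 also: 0% = growth of vehicle-treated control cultures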; details: S. cerevisiae rad52 mutant growth inhibition, stronger effect = higher value
Summary of the method: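 Growth of repair-deficient yeast cells was compared between compound-treated and vehicle-treated cultures to give percent inhibition.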

[2] = NCI Yeast Anticancer Drug Screen. Data for the wt1 strain (AID 149);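 also: 0% = growth of vehicle-treated wt1 cultures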; details: S. cerevisiae wt1 strain (SPY 50644) growth inhibition, stronger effect = higher value
Summary of the method: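 wt1 strain grown with compound or vehicle; inhibition taken from the growth difference.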

[3] = NCI Yeast Anticancer Drug Screen. Data for the rad50EPP+ strain (AID 151);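 also: 0% = growth of vehicle-treated control cultures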; details: S. cerevisiae rad50 mutant strain, stronger effect = higher value
Summary of the method: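 Measured: growth inhibition of rad50EPP+ yeast. Reference: vehicle-treated controls. Screen uses strains with defined genetic alterations in DNA damage repair or cell cycle control.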

[4] = NCI Yeast Anticancer Drug Screen. Data for the mgt1 strain (AID 153); details: S. cerevisiae mgt1 mutant growth inhibition, stronger effect = higher value
Summary of the method: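 Compounds were applied to mgt1 mutant yeast, and growth was then compared against vehicle-treated control cultures to give percent inhibition.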

[5] = NCI Yeast Anticancer Drug Screen. Data for the rad50 strain (AID 155);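 also: 0% = growth of vehicle-only cultures of the same strain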; details: S. cerevisiae rad50 strain growth inhibition, stronger effect = higher value
Summary of the method: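 DNA repair mutant yeast, compound exposure, growth read-out; inhibition is taken relative to vehicle.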

[6] = NCI Yeast Anticancer Drug Screen. Data for the mec2-1 strain (AID 157); details: S. cerevisiae mec2-1 strain, stronger effect = higher value
Summary of the method: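 Compounds were applied to mec2-1 yeast cells. Their growth was then compared with that of vehicle-treated cultures to give growth inhibition.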

[7] = NCI Yeast Anticancer Drug Screen. Data for the rad14 strain (AID 159);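 also: 0% = growth of vehicle-treated control cultures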; details: S. cerevisiae rad14 strain growth inhibition, stronger effect = higher value
Summary of the method: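 DNA repair-defective yeast, compound-exposed; % growth inhibition derived by comparison with vehicle-treated controls.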

[8] = NCI Yeast Anticancer Drug Screen. Data for the sgs1 mgt1 strain (AID 161);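 also: 0% = growth of cultures given vehicle only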; details: S. cerevisiae sgs1 mgt1 strain, stronger effect = higher value
Summary of the method: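 Growth of a repair-deficient yeast mutant was monitored after compound treatment and expressed as inhibition relative to vehicle-treated cultures.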

[9] = NCI Yeast Anticancer Drug Screen. Data for the cln2 rad14 strain (AID 165);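 also: 0% = growth equal to vehicle treated cultures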; details: S. cerevisiae cln2 rad14 strain, stronger effect = higher value
Summary of the method: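 Strain: cln2 rad14 yeast, altered in cell cycle control and DNA damage repair. Read-out: growth inhibition vs vehicle.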

[10] = NCI Yeast Anticancer Drug Screen. Data for the bub3 strain (AID 167); details: S. cerevisiae bub3 mutant strain, stronger effect = higher value
Summary of the method: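 In this screen, a yeast mutant lacking normal mitotic checkpoint function is challenged with compound. Relative growth versus vehicle gives the inhibition value.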

[11] = NCI Yeast Anticancer Drug Screen. Data for the wt2 strain (AID 169);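 also: 0% = growth of vehicle-treated yeast cultures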; details: S. cerevisiae wt2 strain growth inhibition, stronger effect = higher value
Summary of the method: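 Growth of compound-treated yeast is measured and expressed as inhibition relative to vehicle-only controls.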

[12] = NCI Yeast Anticancer Drug Screen. Data for the mlh1 strain (AID 171);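 also: 0% = growth of vehicle-treated control cultures of the same strain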; details: S. cerevisiae mlh1 strain growth inhibition, stronger effect = higher value
Summary of the method: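 Test agents were incubated with yeast bearing a defined DNA damage repair or cell cycle control alteration; values are growth inhibition normalised to vehicle-treated cultures.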

[13] = NCI Yeast Anticancer Drug Screen. Data for the sgs1 strain (AID 173);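 also: 0% = growth of vehicle-only control cultures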; details: S. cerevisiae sgs1 mutant, stronger effect = higher value
Summary of the method: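 Strain with an altered DNA repair or cell cycle pathway exposed to compound. Growth then measured. Value = inhibition versus vehicle control.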

[14] = NCI Yeast Anticancer Drug Screen. Data for the mlh1 rad18 strain (AID 175); details: S. cerevisiae mlh1 rad18 strain growth inhibition, stronger effect = higher value
Summary of the method: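 A repair-deficient yeast strain is exposed to test compound, and growth is scored relative to vehicle-treated controls.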

[15] = NCI Yeast Anticancer Drug Screen. Data for the rad18 strain (AID 177); details: S. cerevisiae rad18 mutant growth inhibition, stronger effect = higher value
Summary of the method: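 DNA-repair-defective yeast; compound treatment; growth inhibition scored against vehicle.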

[16] = at 5.0 µM (retest, dose inferred, filed as 0.5)
[17] = at 50.0 µM (retest, dose inferred, filed as 5.0)

Measured: growth inhibition

CCCOC(=O)C(F)C(Br)C(=O)OCCC (stereo not drawn)
active: [1]; at 3.7 µM 89% | [1]; at 11.0 µM 96% | [1]; at 33.0 µM 96% | [1]; at 100.0 µM 99% | [2]; at 3.7 µM 95% | [2]; at 11.0 µM 98% | [2]; at 33.0 µM 97% | [2]; at 100.0 µM 99% | [3]; at 11.0 µM 94% | [3]; at 33.0 µM 98% | [3]; at 100.0 µM 98% | [4]; at 3.7 µM 90% | [4]; at 11.0 µM 97% | [4]; at 33.0 µM 98% | [4]; at 100.0 µM 99% | [5]; at 3.7 µM 90% | [5]; at 11.0 µM 97% | [5]; at 33.0 µM 97% | [5]; [17] 98% | [5]; at 50.0 µM 89.8% | [5]; at 100.0 µM 99% | [6]; at 1.2 µM 71% | [6]; at 3.7 µM 97% | [6]; at 11.0 µM 97% | [6]; at 33.0 µM 98% | [6]; [17] 100% | [6]; at 50.0 µM 92% | [6]; at 100.0 µM 99% | [7]; at 11.0 µM 97% | [7]; at 33.0 µM 97% | [7]; at 100.0 µM 100% | [8]; [17] 98% | [8]; at 50.0 µM 91.9% | [9]; [17] 70% | [9]; at 50.0 µM 90.7% | [10]; at 3.7 µM 82% | [10]; at 11.0 µM 93% | [10]; at 33.0 µM 96% | [10]; [17] 99% | [10]; at 50.0 µM 90.5% | [10]; at 100.0 µM 96% | [11]; at 3.7 µM 98% | [11]; at 11.0 µM 98% | [11]; at 33.0 µM 98% | [11]; at 100.0 µM 100% | [12]; at 3.7 µM 92% | [12]; at 11.0 µM 98% | [12]; at 33.0 µM 97% | [12]; at 100.0 µM 99% | [13]; at 3.7 µM 96% | [13]; at 11.0 µM 98% | [13]; at 33.0 µM 97% | [13]; at 100.0 µM 99% | [14]; [16] 93% | [14]; [17] 98% | [14]; at 50.0 µM 89% | [15]; at 3.7 µM 93% | [15]; at 11.0 µM 97% | [15]; at 33.0 µM 96% | [15]; at 100.0 µM 98%
inactive: [1]; at 1.2 µM 38% | [2]; at 1.2 µM 42% | [3]; at 1.2 µM 33% | [3]; at 3.7 µM 28% | [4]; at 1.2 µM 54% | [5]; at 1.2 µM 58% | [5]; [16] 44% | [6]; [16] 67% | [7]; at 1.2 µM 21% | [7]; at 3.7 µM 67% | [8]; [16] 21% | [9]; [16] 11% | [10]; at 1.2 µM 38% | [10]; [16] 30% | [11]; at 1.2 µM 57% | [12]; at 1.2 µM 40% | [13]; at 1.2 µM 50% | [15]; at 1.2 µM 59%
